# According to PubChem BioAssay AID1159580 (chemical genetic matrix, 2015):
# Where “and” joins values, the source holds several entries; their conditions need not be identical. Equal values may be shown once. The whole screen tested about 5,500 compounds, of which about 2,000 (36%) were called active. Roughly 18% stayed inconclusive and do not appear here. The list shows a part of the results. Unmarked numbers belong to inactive results. Cut-off read from the data, not from the text of the source: active = normalized growth mostly below about 0.91 (no sharp cut-off); inconclusive = no clear call, values can overlap the other calls; inactive = mostly above about 0.92.
# Experiment: chemical genetic growth profiling, strain panel (AID 1159580);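 note: tested at 20 µM; growth read once vehicle control cultures reached saturation at 30 °C; 1 = growth at the plate median or of vehicle wells; lower values mean less growth of the strain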
# Settings: S. cerevisiae deletion strains, growth OD
smiles,measurement,setting,value
COC1=CC(=O)C=C(OC)C1=O,normalized growth,"locus YAL021C, strain ccr4, active compounds read low",1.03
same,normalized growth,"locus YAL026C, strain drs2, active compounds read low",0.978
same,normalized growth,"locus YAL030W, strain snc1, active compounds read low",0.991
same,normalized growth,"locus YBL061C, strain skt5, active compounds read low",0.998
same,normalized growth,"locus YBR009C, strain hhf1, active compounds read low",0.98
same,normalized growth,"locus YBR021W, strain FUR4, active compounds read low",1.12
same,normalized growth,"locus YBR023C, strain chs3, active compounds read low",0.998
same,normalized growth,"locus YBR171W, strain sec66, active compounds read low",1.01
same,normalized growth,"locus YBR229C, strain ROT2, active compounds read low",0.956
same,normalized growth,"locus YBR231C, strain swc5, active compounds read low",0.982
same,normalized growth,"locus YBR279W, strain paf1, active compounds read low",0.992
same,normalized growth,"locus YCL011C, strain gbp2, active compounds read low",1.01
same,normalized growth,"locus YCL016C, strain dcc1, active compounds read low",0.997
same,normalized growth,"locus YCL029C, strain bik1, active compounds read low",0.97
same,normalized growth,"locus YCL061C, strain MRC1, active compounds read low",1.01
same,normalized growth,"locus YCL069W, strain vba3, active compounds read low",1
same,normalized growth,"locus YCR088W, strain abp1, active compounds read low",1
same,normalized growth,"locus YDL005C, strain med2, active compounds read low",1.02
same,normalized growth,"locus YDL035C, strain GPR1, active compounds read low",1.01
same,normalized growth,"locus YDL040C, strain nat1, active compounds read low",0.992
same,normalized growth,"locus YDL074C, strain BRE1, active compounds read low",1.05
same,normalized growth,"locus YDL101C, strain DUN1, active compounds read low",0.975
same,normalized growth,"locus YDL134C, strain PPH21, active compounds read low",0.979
same,normalized growth,"locus YDL185W, strain tfp1, active compounds read low",0.964
same,normalized growth,"locus YDL192W, strain arf1, active compounds read low",0.995
same,normalized growth,"locus YDR001C, strain nth1, active compounds read low",1
same,normalized growth,"locus YDR069C, strain doa4, active compounds read low",1
same,normalized growth,"locus YDR101C, strain arx1, active compounds read low",0.984
same,normalized growth,"locus YDR137W, strain rgp1, active compounds read low",0.88
same,normalized growth,"locus YDR159W, strain sac3, active compounds read low",0.794 (active)
same,normalized growth,"locus YDR162C, strain NBP2, active compounds read low",0.982
same,normalized growth,"locus YDR195W, strain ref2",1.18 [resistant] (active)
same,normalized growth,"locus YDR297W, strain sur2, active compounds read low",0.978
same,normalized growth,"locus YDR318W, strain mcm21, active compounds read low",0.998
same,normalized growth,"locus YDR334W, strain swr1, active compounds read low",1.01
same,normalized growth,"locus YDR335W, strain msn5, active compounds read low",1.01
same,normalized growth,"locus YDR388W, active compounds read low",0.983
same,normalized growth,"locus YDR392W, strain spt3, active compounds read low",0.879
same,normalized growth,"locus YDR502C, strain sam2, active compounds read low",0.988
same,normalized growth,"locus YEL003W, strain gim4, active compounds read low",0.992
same,normalized growth,"locus YEL037C, strain rad23, active compounds read low",1.01
same,normalized growth,"locus YEL061C, strain CIN8 (second series), active compounds read low",1
same,normalized growth,"locus YEL061C, strain CIN8, active compounds read low",0.988
same,normalized growth,"locus YER015W, strain faa2, active compounds read low",0.997
same,normalized growth,"locus YER016W, strain bim1, active compounds read low",0.97
same,normalized growth,"locus YER110C, active compounds read low",0.97
same,normalized growth,"locus YER111C, strain swi4, active compounds read low",1.01
same,normalized growth,"locus YER155C, strain BEM2 (second series), active compounds read low",1.02
same,normalized growth,"locus YER155C, strain BEM2, active compounds read low",1
same,normalized growth,"locus YER167W, strain BCK2, active compounds read low",1
same,normalized growth,"locus YFR010W, strain ubp6, active compounds read low",1
same,normalized growth,"locus YGL078C, strain dbp3, active compounds read low",0.99
same,normalized growth,"locus YGL086W, strain mad1, active compounds read low",0.983
same,normalized growth,"locus YGL167C, strain pmr1, active compounds read low",0.987
same,normalized growth,"locus YGL173C, strain kem1, active compounds read low",1.01
same,normalized growth,"locus YGL227W, strain vid30, active compounds read low",0.998
same,normalized growth,"locus YGL240W, strain doc1, active compounds read low",0.914
same,normalized growth,"locus YGL248W, strain PDE1, active compounds read low",0.996
same,normalized growth,"locus YGL253W, strain hxk2, active compounds read low",1.01
same,normalized growth,"locus YGR135W, strain pre9, active compounds read low",1
same,normalized growth,"locus YGR252W, strain gcn5, active compounds read low",1.16
same,normalized growth,"locus YHR013C, strain ard1, active compounds read low",1.04
same,normalized growth,"locus YHR027C, strain rpn1, active compounds read low",0.995
same,normalized growth,"locus YHR030C, strain SLT2, active compounds read low",0.994 and 1.02
same,normalized growth,"locus YHR079C, strain IRE1 (second series), active compounds read low",0.984
same,normalized growth,"locus YHR079C, strain IRE1, active compounds read low",1.01
same,normalized growth,"locus YHR094C, strain hxt1, active compounds read low",0.976
same,normalized growth,"locus YHR129C, strain ARP1, active compounds read low",0.997
same,normalized growth,"locus YHR142W, strain chs7, active compounds read low",1.01
same,normalized growth,"locus YHR200W, strain rpn10, active compounds read low",1.01
same,normalized growth,"locus YIL066C, strain RNR3, active compounds read low",0.988
same,normalized growth,"locus YIL073C, strain SPO22, active compounds read low",0.975
same,normalized growth,"locus YIL125W, strain kgd1, active compounds read low",0.995
same,normalized growth,"locus YIR030C, strain dcg1, active compounds read low",0.989
same,normalized growth,"locus YJL092W, strain hpr5, active compounds read low",1
same,normalized growth,"locus YJL095W, strain BCK1 (second series), active compounds read low",0.996
same,normalized growth,"locus YJL095W, strain BCK1, active compounds read low",0.982 and 1.03
same,normalized growth,"locus YJL115W, strain asf1, active compounds read low",1.01
same,normalized growth,"locus YJL129C, strain trk1, active compounds read low",1.01
same,normalized growth,"locus YJL134W, strain LCB3, active compounds read low",0.99
same,normalized growth,"locus YJL154C, strain vps35, active compounds read low",1.01
same,normalized growth,"locus YJL164C, strain tpk1, active compounds read low",0.999
same,normalized growth,"locus YJL166W, strain qcr8, active compounds read low",0.99
same,normalized growth,"locus YJL168C, strain set2, active compounds read low",0.998
same,normalized growth,"locus YJL187C, strain SWE1 (second series), active compounds read low",0.987
same,normalized growth,"locus YJR043C, strain POL32, active compounds read low",1
same,normalized growth,"locus YJR066W, strain TOR1, active compounds read low",0.941
